According to PubChem BioAssay (NCATS):
Results filed as inconclusive are left out. Activity calls are given as the source filed them. Unless noted, calls come from the whole dose curve.

target: Tumor susceptibility gene 101 protein (Homo sapiens) (UniProt Q99816); assay: qHTS Validation Assay for Iinhibitors of HIV-1 Budding by Blocking the Interaction of PTAP/TSG101 (AID 485342); details: TSG101-PTAP binding, fluorescence polarization, 4-point titration; series mostly up to 115 µM
In short: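 FP read-out: FITC-PTAP peptide, 50 nM final, binding Tsg101 binding domain, 10 uM final; 20 min r.t.; 10 mM HEPES pH 7.5, 0.15 M NaCl, 0.01% Tween 20, 3 mM EDTA, 0.1 mM TCEP.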

Sequence of Tumor susceptibility gene 101 protein (Homo sapiens) (Q99816 whole entry, looked up, the tested form may be a part): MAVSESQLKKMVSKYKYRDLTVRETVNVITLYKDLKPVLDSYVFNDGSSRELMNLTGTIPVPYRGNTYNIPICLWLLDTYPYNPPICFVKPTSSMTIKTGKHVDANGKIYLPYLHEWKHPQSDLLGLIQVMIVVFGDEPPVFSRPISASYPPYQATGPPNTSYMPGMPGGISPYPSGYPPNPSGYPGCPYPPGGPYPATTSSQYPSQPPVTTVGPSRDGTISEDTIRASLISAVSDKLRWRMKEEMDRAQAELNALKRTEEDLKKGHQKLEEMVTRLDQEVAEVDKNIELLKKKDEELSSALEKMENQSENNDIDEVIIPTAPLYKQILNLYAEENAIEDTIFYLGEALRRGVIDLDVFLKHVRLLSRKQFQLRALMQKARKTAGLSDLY

Structure (SMILES) | outcome
C=C1C[C@@]23CC[C@H]4[C@@](C)(CCC[C@@]4(C)C(=O)OC4OC(CO)C(O)C(O)C4O)[C@@H]2CC[C@]1(OC1OC(CO)C(O)C(O)C1OC1OC(CO)C(O)C(O)C1O)C3 (some centres undefined) | inactive
CCc1ccc2c(-c3cccc(Cl)c3)nc(=O)n(CC)c2n1 | inactive
OC[C@H]1O[C@H](n2cnc3c(N[C@H]4CCC[C@@H]4O)ncnc32)[C@H](O)[C@@H]1O | inactive
c1ccc2c(c1)CCC[C@H]2Nc1nc2ccccc2[nH]1 | inactive
CN(C)S(=O)(=O)c1ccc2c(c1)/C(=C/c1cc3c([nH]1)CCCC3)C(=O)N2 | inactive
CNCCc1cnc(CCC(c2ccccc2)c2ccccc2)[nH]1 | inactive
COc1cc(/C=C(\C#N)C(=O)c2ccc(O)c(O)c2)cc(I)c1O | inactive
O=C1Cc2c([nH]c3ccc(Br)cc23)-c2ccccc2N1 | inactive
CCCC[C@@]1(C2CCCC2)Cc2cc(OCC(=O)O)c(Cl)c(Cl)c2C1=O | inactive
COc1ccc(C(=O)NCc2cccnc2)cc1C(=O)NCc1cccnc1 | inactive
O=C(N[C@@H](Cc1ccccc1)C(=O)CCl)OCc1ccccc1 | inactive
CC(C)NCC(O)COc1ccc(CC(N)=O)cc1 (centres undefined) | inactive
CC(C)(C)NCC(O)COc1cccc2[nH]c(=O)[nH]c12 (centres undefined) | inactive
CC(C)(C)c1ccc(/C=C/C(=O)Nc2ccc3c(c2)OCCO3)cc1 | inactive
CN(CC[C@@H](Oc1ccc(C(F)(F)F)cc1)c1ccccc1)CC(=O)O | inactive
Nc1ccc(-c2nc3ccc(-c4nc5ccc(N)cc5[nH]4)cc3[nH]2)cc1 | inactive

system: not listed separately; assay: qHTS Validation Assay to Find Inhibitors of Chronic Active B-Cell Receptor Signaling (AID 485345; active = well fitted curve in the direction sought with a large enough effect in the main read-out, with a control signal flat, not every such curve was filed as active); details: ABC-DLBCL cells, chronic BCR signaling reporter, CBG luciferase; series mostly up to 46.1 µM
In short: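 Read-out: ratio of filter-corrected green (IkappaBalpha fusion) to red (native) luciferase signal in doxycycline-induced TMD8 cells after 4 h at 37C. Titration spanned 46 uM–3 nM; Data were normalised to basal cells and 10 uM MG-132 wells.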

Structure (SMILES) | outcome
S=C(S)N1CCCC1 | inactive
CC(C)NC[C@H](O)COc1ccc(CC(N)=O)cc1 | inactive
NC(N)=NC(N)=Nc1ccccc1 | inactive
Cc1cccc(C2CN(C)CCc3c2cc(O)c(O)c3Cl)c1 (centres undefined) | inactive
C=C(C)C1CC=C(C(=O)O)CC1 (centres undefined) | inactive
CCCCCCC/C=C\CCCCCCCCC(=O)O | inactive
c1ccc2c(c1)CCC[C@H]2Nc1nc2ccccc2[nH]1 | inactive
CCCC[C@@]1(C2CCCC2)Cc2cc(OCC(=O)O)c(Cl)c(Cl)c2C1=O | inactive
COc1ccc(C(=O)NCc2cccnc2)cc1C(=O)NCc1cccnc1 | inactive
c1ccc(CN2CCC3(CCCc4ccccc43)CC2)cc1 | inactive
CC(C)NCC(O)COc1ccc(CC(N)=O)cc1 (centres undefined) | inactive
CC(C)(C)NCC(O)COc1cccc2[nH]c(=O)[nH]c12 (centres undefined) | inactive
CN(CC[C@@H](Oc1ccc(C(F)(F)F)cc1)c1ccccc1)CC(=O)O | inactive
